Laboratory results reported in the supplement of paper PMC10849652.
Targets with a hit are over-represented here; the source holds about 7,900 in all. About 0.6% of all pairs of compound and target were hits. Unmarked numbers belong to inactive results.

The targets below were run with C1=CC=C(C=C1)[C@H](COC2=CC3=C(C=C2)NC(=O)N3)NC(=O)C4=CC=CN(C4=O)CC5=CC(=C(C=C5)F)F (assay: log2 fold change, soluble protein after heating vs DMSO (PISA); higher = thermal stabilisation; K562 cells, 10 uM, 30 min; active = over 0.2 and 3.5 SD of the protein, either way, in both replicates (recomputed)).
Method in brief: (§1)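 Quantification of soluble protein used TMTpro 16plex LC-MS/MS, with channel sums equalised. Samples were the supernatant after 21,000xg for 90 min of pooled aliquots from K562 cells (2×10^6 cells/mL) treated with 10 μM compound for 30 min, heated for 3 min over 48°C-58°C, and extracted in PBS with 0.5% NP-40 at 4°C. Values, from duplicates, describe thermal stability against control samples on a log2 fold-change scale.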

UniProt Q9HBU6, sequence (Q9HBU6 whole entry, looked up): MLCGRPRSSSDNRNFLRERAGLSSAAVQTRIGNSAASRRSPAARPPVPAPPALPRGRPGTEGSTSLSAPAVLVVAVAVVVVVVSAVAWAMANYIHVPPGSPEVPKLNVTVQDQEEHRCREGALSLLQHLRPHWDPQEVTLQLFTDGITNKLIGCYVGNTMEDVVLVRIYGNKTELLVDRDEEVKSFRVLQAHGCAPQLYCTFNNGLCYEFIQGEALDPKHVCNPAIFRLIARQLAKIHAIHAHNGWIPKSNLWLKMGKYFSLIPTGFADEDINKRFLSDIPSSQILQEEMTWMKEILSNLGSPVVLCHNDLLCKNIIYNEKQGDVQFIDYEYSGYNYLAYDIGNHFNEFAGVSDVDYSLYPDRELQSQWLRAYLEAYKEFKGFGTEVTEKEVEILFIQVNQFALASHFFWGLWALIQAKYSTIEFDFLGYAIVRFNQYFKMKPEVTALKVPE
UniProt Q9H467, sequence (Q9H467 whole entry, looked up): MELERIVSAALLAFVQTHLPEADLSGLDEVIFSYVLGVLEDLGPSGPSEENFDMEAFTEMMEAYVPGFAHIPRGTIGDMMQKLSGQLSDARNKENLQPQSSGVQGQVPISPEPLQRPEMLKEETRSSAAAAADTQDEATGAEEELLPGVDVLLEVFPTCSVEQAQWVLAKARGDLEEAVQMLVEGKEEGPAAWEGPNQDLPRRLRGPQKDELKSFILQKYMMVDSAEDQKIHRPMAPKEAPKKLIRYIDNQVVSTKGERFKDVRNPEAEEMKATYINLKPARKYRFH
UniProt Q01780, sequence (Q01780 whole entry, looked up): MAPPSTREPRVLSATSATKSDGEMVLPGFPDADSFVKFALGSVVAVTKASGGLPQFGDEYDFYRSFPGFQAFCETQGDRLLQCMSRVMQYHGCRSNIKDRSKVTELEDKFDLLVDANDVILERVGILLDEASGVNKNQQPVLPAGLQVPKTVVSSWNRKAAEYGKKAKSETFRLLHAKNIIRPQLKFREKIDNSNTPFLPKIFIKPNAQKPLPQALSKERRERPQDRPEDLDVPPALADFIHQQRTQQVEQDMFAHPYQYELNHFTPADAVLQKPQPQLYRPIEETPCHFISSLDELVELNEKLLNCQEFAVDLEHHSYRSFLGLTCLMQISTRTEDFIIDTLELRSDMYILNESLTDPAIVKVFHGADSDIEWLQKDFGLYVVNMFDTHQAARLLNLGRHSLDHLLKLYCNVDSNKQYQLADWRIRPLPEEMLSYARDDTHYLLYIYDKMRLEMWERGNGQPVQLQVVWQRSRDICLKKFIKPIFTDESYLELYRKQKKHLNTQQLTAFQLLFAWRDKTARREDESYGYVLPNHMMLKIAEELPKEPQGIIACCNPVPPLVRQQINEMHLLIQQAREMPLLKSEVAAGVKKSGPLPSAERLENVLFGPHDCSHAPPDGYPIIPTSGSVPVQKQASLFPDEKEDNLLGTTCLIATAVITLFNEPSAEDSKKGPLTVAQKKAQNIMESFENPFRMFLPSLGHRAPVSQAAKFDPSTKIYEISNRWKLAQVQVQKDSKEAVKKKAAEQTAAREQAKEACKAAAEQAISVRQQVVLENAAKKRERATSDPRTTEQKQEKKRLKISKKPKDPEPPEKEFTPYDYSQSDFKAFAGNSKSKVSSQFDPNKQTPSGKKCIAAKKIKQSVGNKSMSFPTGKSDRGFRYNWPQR
UniProt Q96CS3, sequence (Q96CS3 whole entry, looked up): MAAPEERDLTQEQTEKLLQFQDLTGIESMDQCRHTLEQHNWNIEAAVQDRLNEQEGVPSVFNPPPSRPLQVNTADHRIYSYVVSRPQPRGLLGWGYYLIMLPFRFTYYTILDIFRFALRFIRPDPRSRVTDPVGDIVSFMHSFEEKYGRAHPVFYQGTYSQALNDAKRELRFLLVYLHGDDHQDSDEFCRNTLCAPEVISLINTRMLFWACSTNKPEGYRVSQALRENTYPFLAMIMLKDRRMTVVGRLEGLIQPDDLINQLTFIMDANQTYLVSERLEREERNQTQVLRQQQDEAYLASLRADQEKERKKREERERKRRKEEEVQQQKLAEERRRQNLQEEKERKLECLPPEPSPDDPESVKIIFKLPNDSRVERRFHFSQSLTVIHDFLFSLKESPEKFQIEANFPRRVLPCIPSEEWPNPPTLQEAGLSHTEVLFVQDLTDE
UniProt Q14118, sequence (Q14118 whole entry, looked up): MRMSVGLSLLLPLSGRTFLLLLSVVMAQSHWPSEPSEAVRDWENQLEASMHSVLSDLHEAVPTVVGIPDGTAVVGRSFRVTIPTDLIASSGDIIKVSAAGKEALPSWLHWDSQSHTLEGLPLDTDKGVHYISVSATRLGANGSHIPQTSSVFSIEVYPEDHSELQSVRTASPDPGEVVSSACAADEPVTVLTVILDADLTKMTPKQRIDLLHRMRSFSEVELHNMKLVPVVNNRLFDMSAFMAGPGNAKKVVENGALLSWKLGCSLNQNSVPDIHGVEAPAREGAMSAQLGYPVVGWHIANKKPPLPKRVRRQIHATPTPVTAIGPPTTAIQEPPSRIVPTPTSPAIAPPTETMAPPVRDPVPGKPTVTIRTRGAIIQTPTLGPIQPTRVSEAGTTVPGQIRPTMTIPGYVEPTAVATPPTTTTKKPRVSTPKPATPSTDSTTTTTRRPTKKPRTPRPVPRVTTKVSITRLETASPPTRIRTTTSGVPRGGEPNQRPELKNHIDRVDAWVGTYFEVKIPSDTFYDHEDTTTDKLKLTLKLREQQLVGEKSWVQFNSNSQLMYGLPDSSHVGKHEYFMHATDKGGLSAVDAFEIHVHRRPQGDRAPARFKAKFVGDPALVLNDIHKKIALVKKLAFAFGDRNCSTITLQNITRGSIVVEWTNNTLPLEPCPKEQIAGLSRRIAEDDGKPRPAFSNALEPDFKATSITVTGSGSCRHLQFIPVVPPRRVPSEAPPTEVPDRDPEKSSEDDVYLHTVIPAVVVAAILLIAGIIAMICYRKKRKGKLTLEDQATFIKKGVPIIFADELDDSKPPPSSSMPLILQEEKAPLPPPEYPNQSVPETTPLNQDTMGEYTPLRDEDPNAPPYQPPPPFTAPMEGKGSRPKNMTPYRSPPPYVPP
UniProt O60231, sequence (O60231 whole entry, looked up): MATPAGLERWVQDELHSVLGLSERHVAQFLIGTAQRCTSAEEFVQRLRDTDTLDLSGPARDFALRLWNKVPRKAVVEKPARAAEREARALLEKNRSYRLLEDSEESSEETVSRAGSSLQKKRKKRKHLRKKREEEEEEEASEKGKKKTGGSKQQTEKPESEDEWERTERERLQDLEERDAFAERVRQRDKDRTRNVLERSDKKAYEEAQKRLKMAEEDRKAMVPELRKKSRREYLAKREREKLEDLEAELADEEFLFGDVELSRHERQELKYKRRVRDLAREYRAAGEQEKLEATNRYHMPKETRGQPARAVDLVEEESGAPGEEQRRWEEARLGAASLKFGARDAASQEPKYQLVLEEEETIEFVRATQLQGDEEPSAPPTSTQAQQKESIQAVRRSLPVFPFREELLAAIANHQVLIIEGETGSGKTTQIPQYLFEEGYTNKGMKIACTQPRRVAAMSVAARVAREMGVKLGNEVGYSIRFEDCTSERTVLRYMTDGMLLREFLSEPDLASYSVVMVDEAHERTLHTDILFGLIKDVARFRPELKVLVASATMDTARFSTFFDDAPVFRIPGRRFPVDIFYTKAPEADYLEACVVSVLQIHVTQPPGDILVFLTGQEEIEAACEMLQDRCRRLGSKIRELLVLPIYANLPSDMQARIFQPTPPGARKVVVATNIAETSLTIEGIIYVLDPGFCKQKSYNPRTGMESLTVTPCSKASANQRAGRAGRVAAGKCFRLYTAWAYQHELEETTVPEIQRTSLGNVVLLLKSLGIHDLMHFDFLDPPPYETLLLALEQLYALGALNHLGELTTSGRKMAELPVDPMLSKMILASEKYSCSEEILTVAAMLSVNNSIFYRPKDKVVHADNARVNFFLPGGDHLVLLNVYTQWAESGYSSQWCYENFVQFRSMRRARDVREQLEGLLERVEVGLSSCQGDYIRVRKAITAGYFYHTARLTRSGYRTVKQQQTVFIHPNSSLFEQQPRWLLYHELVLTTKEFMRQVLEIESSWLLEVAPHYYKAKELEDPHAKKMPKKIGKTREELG
UniProt Q96EV8, sequence (Q96EV8 whole entry, looked up): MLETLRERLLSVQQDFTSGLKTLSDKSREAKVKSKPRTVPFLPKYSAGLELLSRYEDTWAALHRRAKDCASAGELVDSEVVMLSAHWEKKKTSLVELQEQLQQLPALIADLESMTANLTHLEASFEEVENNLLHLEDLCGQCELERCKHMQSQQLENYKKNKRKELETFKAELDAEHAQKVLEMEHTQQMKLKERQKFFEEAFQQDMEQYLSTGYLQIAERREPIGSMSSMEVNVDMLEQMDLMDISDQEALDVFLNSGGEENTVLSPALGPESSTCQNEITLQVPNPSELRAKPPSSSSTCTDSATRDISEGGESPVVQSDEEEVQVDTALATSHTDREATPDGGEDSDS
UniProt O75071, sequence (O75071 whole entry, looked up): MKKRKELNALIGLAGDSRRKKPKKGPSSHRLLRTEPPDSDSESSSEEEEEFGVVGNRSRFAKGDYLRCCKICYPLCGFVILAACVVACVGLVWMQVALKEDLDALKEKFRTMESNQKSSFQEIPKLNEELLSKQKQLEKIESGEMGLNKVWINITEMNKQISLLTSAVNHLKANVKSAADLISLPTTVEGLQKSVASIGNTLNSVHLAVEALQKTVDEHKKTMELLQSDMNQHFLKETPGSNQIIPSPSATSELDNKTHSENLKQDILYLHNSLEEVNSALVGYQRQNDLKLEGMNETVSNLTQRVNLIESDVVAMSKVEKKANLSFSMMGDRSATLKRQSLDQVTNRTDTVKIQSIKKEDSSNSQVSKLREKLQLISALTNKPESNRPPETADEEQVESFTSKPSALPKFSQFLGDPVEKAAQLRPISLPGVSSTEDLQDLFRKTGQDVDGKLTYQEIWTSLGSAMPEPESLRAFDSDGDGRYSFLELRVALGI
UniProt Q96DA6, sequence (Q96DA6 whole entry, looked up): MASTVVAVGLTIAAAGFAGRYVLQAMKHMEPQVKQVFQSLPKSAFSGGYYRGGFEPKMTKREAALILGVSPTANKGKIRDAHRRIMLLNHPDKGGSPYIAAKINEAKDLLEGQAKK

Row | Target | log2 fold change
1 | DHRS3 (UniProt O75911) | 0.007
2 | EFCAB14 (UniProt O75071) | 0.045
3 | ECH1 (UniProt Q13011) | -0.072
4 | DTWD2 (UniProt Q8NBA8) | -0.011
5 | DDX5 (UniProt P17844) | -0.061
6 | DTNBP1 (UniProt Q96EV8) | -0.033
7 | FADS1, A0A0A0MR51 | -0.051
8 | EHD2 (UniProt Q9NZN4) | -0.018
9 | ERLIN2 (UniProt O94905) | -0.025
10 | FAM83D (UniProt Q9H4H8) | -0.068
11 | DHRS1 (UniProt Q96LJ7) | 0.241
12 | DNAJC19 (UniProt Q96DA6) | 0.025
13 | FAM50A (UniProt Q14320) | -0.026
14 | CUEDC2 (UniProt Q9H467) | 0.036
15 | FAF2 (UniProt Q96CS3) | 0.002
16 | F5 (UniProt P12259) | -0.025
17 | EIF3J (UniProt O75822) | -0.034
18 | FAM3A (UniProt P98173) | -0.01
19 | DMXL1 (UniProt Q9Y485) | -0.017
20 | EIF4G1 isoform 8 (UniProt Q04637) | -0.074

Row | Target | log2 fold change
21 | EXOSC10 (UniProt Q01780) | 0.162
22 | EMD (UniProt P50402) | 0.016
23 | DCTN1 isoform 4 (UniProt Q14203) | -0.052
24 | EIF4G3 isoform 3 (UniProt O43432) | -0.021
25 | DHX16 (UniProt O60231) | -0.024
26 | CUX1 isoform 3 (UniProt P39880) | 0
27 | DOLPP1 (UniProt Q86YN1) | -0.028
28 | DUS3L (UniProt Q96G46) | 0.073
29 | EIF2AK1 (UniProt Q9BQI3) | 0.025
30 | ETNK1 (UniProt Q9HBU6) | 0
31 | DNAJC24 (UniProt Q6P3W2) | 0.05
32 | EEF1B2 (UniProt P24534) | -0.037
33 | DNTTIP2 (UniProt Q5QJE6) | -0.068
34 | DNAAF2 (UniProt Q9NVR5) | 0.039
35 | DAG1 (UniProt Q14118) | -0.068
36 | DOHH (UniProt Q9BU89) | 0.218
37 | DHRS7B (UniProt Q6IAN0) | 0.054
38 | DNAJB1 (UniProt P25685) | -0.019
39 | FAM241A (UniProt Q8N8J7) | -0.046

These targets were tested with CC1=C(SC2=C1C(=N[C@H](C3=NN=C(N32)C)CC(=O)N)C4=CC=C(C=C4)Cl)C in the same assay as above.
Method in brief: as §1

Row | Target | log2 fold change
40 | DHRS3 (UniProt O75911) | 0.068
41 | EFCAB14 (UniProt O75071) | -0.293 (active)
42 | ECH1 (UniProt Q13011) | 0.161
43 | DTWD2 (UniProt Q8NBA8) | 0.125
44 | DDX5 (UniProt P17844) | 0.008
45 | DTNBP1 (UniProt Q96EV8) | 0.031
46 | FADS1, A0A0A0MR51 | 0.026
47 | EHD2 (UniProt Q9NZN4) | 0.049
48 | ERLIN2 (UniProt O94905) | -0.048
49 | FAM83D (UniProt Q9H4H8) | 0.027
50 | DHRS1 (UniProt Q96LJ7) | 0.015
51 | DNAJC19 (UniProt Q96DA6) | 0.021
52 | FAM50A (UniProt Q14320) | 0.032
53 | CUEDC2 (UniProt Q9H467) | 0.047
54 | FAF2 (UniProt Q96CS3) | 0.025
55 | F5 (UniProt P12259) | -0.091
56 | EIF3J (UniProt O75822) | 0.025
57 | FAM3A (UniProt P98173) | -0.001
58 | DMXL1 (UniProt Q9Y485) | 0.003
59 | EIF4G1 isoform 8 (UniProt Q04637) | -0.016

Row | Target | log2 fold change
60 | EXOSC10 (UniProt Q01780) | 0.184
61 | EMD (UniProt P50402) | 0.022
62 | DCTN1 isoform 4 (UniProt Q14203) | -0.021
63 | EIF4G3 isoform 3 (UniProt O43432) | 0.021
64 | DHX16 (UniProt O60231) | 0.007
65 | CUX1 isoform 3 (UniProt P39880) | 0.025
66 | DOLPP1 (UniProt Q86YN1) | 0.02
67 | DUS3L (UniProt Q96G46) | 0.04
68 | EIF2AK1 (UniProt Q9BQI3) | -0.036
69 | ETNK1 (UniProt Q9HBU6) | 0.044
70 | DNAJC24 (UniProt Q6P3W2) | 0.072
71 | EEF1B2 (UniProt P24534) | -0.002
72 | DNTTIP2 (UniProt Q5QJE6) | -0.117
73 | DNAAF2 (UniProt Q9NVR5) | 0.02
74 | DAG1 (UniProt Q14118) | 0.074
75 | DOHH (UniProt Q9BU89) | 0.072
76 | DHRS7B (UniProt Q6IAN0) | 0.032
77 | DNAJB1 (UniProt P25685) | 0.015
78 | FAM241A (UniProt Q8N8J7) | 0.034
